In the library only some 2.1% were active in any assay of this set; here they are far more common.
TDP43 rescue: TDP-43 toxicity inhibition in yeast; TDP-43 expressing yeast growth rescue, BacTiter-Glo, 24 h; Potency, µM (top dose mostly 46.1 µM), usual class: activators; 410,000 compounds, 1.8% hits; further: nearly all actives have a fitted effect of over 50% in size
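Luminescence from BacTiter-Glo reports growth of TDP-43-expressing yeast after 24 hr at 30 deg C with compound. Cells were raffinose-pregrown to mid-log, then seeded in galactose medium at OD600=0.02.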
Abeta yeast res: compounds reversing amyloid beta toxicity in yeast. yeast expressing A-beta42, growth rescue, OD600, 48 h; response scale: 0% DMSO, 100% iron-clioquinol control. Potency, µM (series often up to 46.1 µM), hits mostly activators. 410,000 compounds, 0.063% hits. AID 1347071; further: nearly all actives have a fitted effect of over 55% in size
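Yeast A-beta toxicity model in growth medium with pinned compounds, 48 h at 30 C; growth read as absorbance at 600 nm. Normalized to FeCl3/clioquinol equimolar mix (positive) and DMSO (negative).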
aSyn rescue: inhibitors of alpha-synuclein toxicity in yeast | Yeast expressing alpha-synuclein, growth rescue, BacTiter-Glo, 24 h | 370,000 compounds, 0.14% hits | Potency, µM (doses to about 46.1 µM), most hits filed as activators | AID 652106; further: nearly all actives have a fitted effect of over 65% in size
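Readout is rescue of growth in alpha-synuclein-expressing yeast, so inhibitors of toxicity appear as activators. Growth after 24 hr at 30 deg C in galactose medium is quantified by luminescence.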
FUS yeast rescue: suppressors of FUS proteinopathy in yeast; 390,000 compounds, 0.24% hits; S. cerevisiae FUS-expressing, growth rescue, OD600, 24 h; AID 1347120; Potency, µM (doses to about 76.6 µM), actives largely listed as activators; further: nearly all actives have a fitted effect of over 55% in size
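Compound concentration series was pinned onto galactose-induced FUS-expressing yeast seeded at OD 0.005. Plates sat 24hr at 30C; absorbance at 600 nm gave growth. DMSO served as background control.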
Numbers stand for hits; . = inactive; ? = inconclusive; / = not tested or not shown; [ ] = another dose, or the depositor's remark. The call rests on the fitted dose curve; in most records, active means well fitted curve in the direction sought with a large enough effect; inconclusive means small, poorly fitted or top-dose-only effect, or another doubt; inactive means no such curve, though single readings can be large; an effect the other way counts as inactive or inconclusive.

SMILES	TDP43 rescue	Abeta yeast res	aSyn rescue	FUS yeast rescue
COC(=O)CN(C)C1CC(=O)N(c2ccc(Cl)cc2)C1=O (stereo not given)	17.8µM	.	.	.
C/C(C=NNC(=O)CSc1nnc(-c2ccc(Cl)cc2)n1-c1ccccc1)=C\c1ccccc1	/	/	/	.
Cc1ccc(-c2c3c(=O)n(C)c(=O)n(C)c3c3c(-c4cccc(C)c4)nc4ccccc4n23)cc1	?	.	/	.
Cc1oc(-c2ccc(Cl)cc2)nc1CS(=O)CC(=O)N1CCN(c2cccc(C(F)(F)F)c2)CC1 (stereo not given)	.	.	/	.
Cc1cccc(NC(=O)C2CCCN(c3nnc(-n4cccc4)s3)C2)c1C (stereo not given)	/	/	/	.
COC(=O)NC1c2ccccc2Oc2ccc(C)cc21 (stereo not given)	12.6µM	.	.	.
COc1ccc(CCNC(=O)c2ccc3c(Cl)c4c(nc3c2)CCCC4)c(OC)c1	35µM	.	/	.
CCNC(=S)NNC(=O)CSc1nnc(-c2ccccc2)n1-c1ccc(Cl)cc1	/	/	/	.
Nc1cc2c(cc1C(=O)c1ccccc1F)OCCO2	17.8µM	.	.	.
Cc1cc(C)c(C#N)c(Sc2nc(C)c([N+](=O)[O-])c(C)c2C#N)n1	20µM	.	.	.
CNc1cc[n+](C)c2ccccc12	/	/	.	/
CCCCCCSc1ccc(-c2nc3ccc(C)cn3c2NCCCC)cc1OC	.	.	.	15.8µM
CC1=CC(O)=NS(=O)(=O)O1	/	/	.	/
Oc1ccc(Cl)cc1C1C=C(c2ccc3c(c2)OCO3)NC(c2ccc(Cl)cc2)N1 (stereo not given)	/	/	.	/
COP(=O)(O)C(Cc1ccccc1)NC(=O)OCc1ccccc1 (stereo not given)	/	/	/	.
CCOC(=O)N1CCN(C(=O)C[C@@H]2C[C@@]3(C(=O)OC)CCCCC=C3N(Cc3ccc(Cl)cc3Cl)C2=O)CC1	22.4µM	.	.	?
Cc1ccc(C)c(N2CCN(S(=O)(=O)c3cc(C(=O)Nc4ccccc4C(F)(F)F)ccc3F)CC2)c1	?	4µM	/	.
CCc1ccc(CN(C)C(=O)c2cc(COc3cc(C)c(Cl)c(C)c3)on2)nc1	20µM	.	?	?
O=C(NCCNc1ccc([N+](=O)[O-])cc1C(F)(F)F)c1cccc(F)c1	?	?	.	/
O=C1C=Cc2cccc3ccc(O)c1c23	.	.	35.5µM	.
O=C1c2ccccc2-c2onc3ccc(Oc4ccccc4)c1c23	7.08µM	.	?	/
Cc1cc(Nc2cccc(Cl)c2)nc2ccc(NC(=O)c3cncc(Br)c3)cc12	22µM	.	/	32µM
Cc1nn(-c2ccccc2)c2nc(C3CC3)cc(C(=O)Nc3cccc(F)c3)c12	.[9.22 µM]	.	/	.
COc1ccc(-c2nnc(NC(=O)c3ccc(S(=O)(=O)N4CCc5ccccc5C4)cc3)o2)cc1	.	.	.	.
CC1(C(=O)N2CCN(c3ccccc3)CC2)CC1(Cl)Cl (stereo not given)	/	.	.	.
SMILES	TDP43 rescue	Abeta yeast res	aSyn rescue	FUS yeast rescue
COCCNc1nc(-c2cc(-c3ccccc3)on2)cc(C(C)C)n1	16µM	.	.	.
O=C(CNC1=NCCS1)c1c[nH]c2ccccc12	/	/	.	/
COc1c(F)cccc1C1=CC(=O)C[C@H](c2ccc3c(c2)OCO3)C1	22.4µM	.	.	.
O=C(CCNc1cc(Cl)cc(Cl)c1)c1ccco1	15.8µM	.	.	.
Cc1[nH]c2ccc(C(=O)N3CCN(c4ccccc4F)CC3)cc2c1C	22.4µM	.	/	?
CC(=O)Nc1ccc(C(=O)OCc2ccccc2Cl)cc1	20µM	.	.	.
CC(=O)c1ccc(Nc2nc(C)cc(C)n2)cc1	.	.	.	.
O=C(O)CCc1cccc2ccccc12	/	/	.	/
CCCCNC(=O)C[C@H]1C[C@@]2(C(=O)OC)C(=C[C@H](C(C)C)O[C@@H]2C2CC2)N(CCc2ccc(OC)c(OC)c2)C1=O	/	/	/	.
O=C(COc1ccccc1C(=O)Nc1ccccc1)Nc1ccccc1Cl	/	/	.	/
O=C(NC(=S)Nc1ccccc1N1CCCC1)c1cccs1	?	11µM	.	.
CCN(CC)c1nn2c(=O)c(C(=O)NCc3cccc(OC)c3OC)cnc2s1	.	.	/	.
Nc1cc(N2CCCCC2)c(Cl)cc1[N+](=O)[O-]	12.6µM	.	.	.
COc1ccc(OC)c(C2=CC(=O)C[C@H](c3ccc4c(c3)OCO4)C2)c1	25.1µM	.	.	?
COc1cccc(CNC(=O)C2CCN(C(=O)N3CCOc4ccc(Cl)cc43)CC2)c1OC	?	.	/	.
CC(=O)Nc1sc2c(c1-c1nc3ccccc3s1)CCCN(C(C)C)C2	/	/	/	.
Nn1c(SCc2cccc3ccccc23)nnc1-c1cc(-c2ccc(F)cc2)n[nH]1	/	/	/	.
O=[N+]([O-])c1ccccc1Oc1ccc(Cl)c2cccnc12	20µM	.	?	.
Cc1cc(OCc2cc(C(=O)N(C)C(C)c3ccccn3)no2)cc(C)c1Cl (stereo not given)	22.4µM	?	.	?

High-throughput results: PubChem, National Center for Advancing Translational Sciences (NCATS)
